According to the supplement of paper PMC3334620:
Whole data set: some 33,000 sequences, median “E-score (-0.5 to 0.5)” near -0.035, cut for the highest 2% near 0.34. Many of the other results were omitted from the sample, so the highest values are more common in it than they were.

biological target: T1, Mot3 (UniProt P54785); test: PBM E-score (8-mer binding enrichment) (E-score (-0.5 to 0.5)); higher = stronger / more preferred TF binding; conditions: protein concentration: 200 nM; construct: GST-full length
T1 sequence: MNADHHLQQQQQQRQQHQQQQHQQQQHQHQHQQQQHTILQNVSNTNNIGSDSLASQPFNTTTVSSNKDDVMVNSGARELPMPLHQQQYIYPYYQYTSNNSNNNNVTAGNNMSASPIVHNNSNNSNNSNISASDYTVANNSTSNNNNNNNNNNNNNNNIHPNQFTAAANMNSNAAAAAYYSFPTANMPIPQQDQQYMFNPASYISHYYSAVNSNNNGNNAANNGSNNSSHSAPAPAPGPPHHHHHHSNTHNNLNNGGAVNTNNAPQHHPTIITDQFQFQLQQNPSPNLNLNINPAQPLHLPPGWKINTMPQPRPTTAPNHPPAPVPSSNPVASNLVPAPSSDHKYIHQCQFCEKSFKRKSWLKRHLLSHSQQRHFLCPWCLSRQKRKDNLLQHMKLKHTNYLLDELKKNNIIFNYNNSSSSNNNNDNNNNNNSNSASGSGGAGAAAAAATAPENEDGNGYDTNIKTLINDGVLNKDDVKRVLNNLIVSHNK
Procedure: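 Universal 'all 10-mer' protein binding microarrays (Agilent AMADID 015681) probed with GST-tagged S. cerevisiae TFs (full-length or DBD) made by in vitro transcription/translation (PURExpress), about 100-200 nM. Bound TF was detected with fluorescent anti-GST. Each ungapped 8-mer (which stands for itself and its reverse complement) is scored by the PBM enrichment score (E-score), a modified Wilcoxon-Mann-Whitney statistic from -0.5 to +0.5, computed with the Universal PBM Analysis Suite. Scale: above 0.35 generally sequence-specific binding.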

Sequence	PBM E-score
AGGTGTAG	0.0602
TGATCCAA	-0.071
CCCAGGCG	-0.061
ACTTTACA	0.313
GGGTTCTA	-0.176
CTCTTTAC	0.177
GAACCTCA	-0.0997
AAGTTTTG	0.167
AGTTATAA	0.163
ACAGCCCA	-0.0365
ACATGCGG	0.175
AGGCATAG	0.274
GCGCCTAC	0.358
GAAGGGTA	0.0495
CCGGAAAG	-0.215
CATTAACA	0.299
CTTCCTTA	0.146
CCAGAACG	-0.0663
CAGTGTAG	0.154
CAGGCATC	0.402
CAAGGCGC	0.191
CGACTTCC	-0.0315
AGCACCGG	-0.32
CGGCATTC	-0.249
TAAAGGGA	0.016

Sequence	PBM E-score
GTTCTGGA	0.0443
CACACTCC	-0.178
ATGCGGCA	-0.115
GAGGTAAA	0.0852
CAGCCTGC	-0.106
GATAGGGA	-0.155
ATAGGCAT	0.412
AAAATACA	0.298
TATGTCAA	0.363
CCAGTGTA	0.0502
CCCATGTC	0.0657
CGACTAGA	-0.0287
AAAAGGAA	0.36
TCAACACA	0.353
CGGAGGTA	-0.0405
GAGGTAAC	-0.0204
ACCCTTTG	-0.147
ATCAGGAA	0.343
ACATGTAG	0.388
ACTACGTG	0.0857
GTTACGTA	0.177
AGTATGTA	0.289
AGCGCTAG	-0.115
GGTGTTAA	0.28
TATTTAGA	0.184

Sequence	PBM E-score
GACCTACA	0.045
AGGTACGG	0.39
AGAAGGTA	0.347
CAGATCGA	-0.213
CATCAACG	0.00915
CCGGGTCC	-0.279
ACACACGC	0.174
CACAATCG	0.018
TAGGTATA	-0.0008
CAGTGTTA	0.212
GGCAGGTA	0.277
GCTAAATA	0.0782
TCAACGGA	-0.113
GGTACATA	0.238
GAACTCGC	-0.0603
CTACACAG	0.348
ACAGGAAA	0.453
GTCAGAGA	-0.242
ACGTACGG	-0.163
CTGAATGA	0.00529
AACTTAAA	0.212
GGGTGTAA	0.223
GAGGAAAC	-0.027
TCCCCCCA	-0.354
CAACATAA	0.289

Sequence	PBM E-score
AGAAGGAG	-0.107
CAATGAGG	-0.197
GGACCGTA	-0.201
GTTTACAA	0.336
GTGTTGTA	0.283
AGCAGGAC	-0.096
GATCCTCC	-0.303
CAAAGCAG	0.05
GTACCTGA	0.402
ATTGCCTG	0.482
CCTGCAAC	0.144
ACGTGCTC	0.0193
ACAACAAT	0.182
CGGGGATC	-0.303
CATGTTGC	0.297
AAATAGCG	0.11
CGAGGAAC	0.285
CCAAGGCA	0.458
AATGTAAT	0.377
TAATGTAA	0.354
ATTAAGGC	0.378
CCCATCTC	-0.269
CAGTTAGC	-0.274
GTATGTTA	0.354
CGCATGGA	-0.0319

Sequence	PBM E-score
AGTTACGA	0.138
TACAGGTA	0.393
GTAGGTGA	0.0361
TAGGAAAA	0.384
GGTACCCA	0.00798
CCCGTGTC	0.082
GACGATCC	-0.0936
CCCAGATC	-0.111
CACACACG	0.159
TACCAATA	-0.253
AGGCAATC	0.481
GGAGGCCC	-0.266
GACTAATC	-0.182
ACTATGTG	0.0709
GTCATGCA	0.0879
ATGTACAG	0.247
CAGAGAGC	-0.316
CCCCGGGG	-0.37
ATGTAAAC	0.414
CTAGGCTA	-0.18
GCCTCGCC	-0.17
TTAAGTAA	0.0348
ATCGGCAT	-0.0895
ACCGCTCC	-0.258
GCGCCAGC	0.128

Sequence	PBM E-score
ATCTTGGG	-0.157
AGTACCAA	0.013
TGTCAAAA	0.241
AAGTTCAT	-0.132
CATGTAAA	0.436
ACGTTCCA	0.0401
TCTGTAAA	0.231
GACATGGA	0.167
ACCTGTTA	0.167
CAACAGGC	0.377
GGGCAAAC	0.0101
AGTGTAAT	0.308
TAAGGTGA	-0.0657
ACCGTGTC	0.216
GTCGGGAA	-0.104
AATAACAC	0.31
CTCACACA	-0.0904
GATTACTA	0.122
GACTTGCC	0.127
AGACATGA	0.198
CCCTGCGA	-0.212
GAATCGGC	-0.269
ACGGCACT	-0.139
ATAAGGCC	-0.142
AAGTAAAG	0.131

Sequence	PBM E-score
ATCAATGC	-0.189
GCGGTTCC	0.0435
AATCTATG	-0.00189
TGAAGGCA	0.483
CGGCAAGC	-0.0333
ATACCTCG	0.121
ACTTCTGA	-0.101
ACACCGGA	0.0203
CGGAAATA	-0.206
TGGAGGAA	0.0436
CATAGGCA	0.476
GACGCAAC	-0.0695
CGCTGTTA	-0.0162
TGATGTAA	0.281
ACTTCCTA	-0.09
ACGGCGTG	0.0736
AATGAGCT	-0.0919
AAAGGCGC	0.371
CTGTGTAC	0.294
ACTTGCCT	0.479
CCATGTAG	0.346
TACACGCA	0.346
CCCCACAA	-0.0534
AATAGCCA	-0.0713
ACCATTTC	-0.123

Sequence	PBM E-score
GAAGGTAA	0.397
AAAGGCGG	0.0743
ACGGCAGG	-0.17
CATTTACA	0.363
AAGCAAGC	-0.162
GTCGAACA	0.0718
ATAAGATA	0.0848
ATTGGCCG	-0.176
TGCGTAAA	0.342
CGGGAACA	0.147
CCTGTGCC	0.361
GGTAGGAA	0.313
CTTTGAAC	-0.158
AGGGCCCT	-0.368
CATTTACC	0.158
GATGTTTA	0.125
CTGCCTTC	0.2
GACAGGTA	0.25
AAGGAATT	-0.0259
GGTGGGCA	0.0151
GTGACACA	0.0545
ATTGCCTC	0.331
GCGTGTCC	0.0864
GATAGGAA	0.197
AAGGAACG	0.465

Sequence	PBM E-score
ATGTTACC	0.237
CTACAGAC	0.0592
GAGGAAAA	0.0527
CTGCCTAA	0.258
AGCAGTAG	-0.226
GGCAGGAC	-0.14
CATTGGAG	-0.179
CGGGGACC	-0.0971
GCCTTTAA	0.322
AGTACCTG	0.378
ACTAGGCA	0.425
TAAGGCTA	0.129
AAGGAAGG	0.176
GCGTGTTA	0.393
AGGCAAAT	0.479
CGGAAACC	-0.352
AGACTTTC	-0.187
GGATTACC	-0.0377
TGCCTCCA	0.404
GATGTAAC	0.175
GGTGCCGA	0.0164
ACAGGTAT	0.194
ACACCTGT	0.193
GGGAAATA	0.0874
CCTACACG	0.336

Sequence	PBM E-score
ATACAGGA	0.173
ATGGGGAG	-0.135
AAAGGTAC	0.42
GTTGCTTA	0.0798
CCAGGTAA	0.238
GCAGTCAC	0.305
GGTTCCTA	0.454
ACGTAATC	0.29
CATTCCTA	-0.129
ATCGAACA	-0.0411
CTGGCACC	-0.232
GAAGGAAC	0.468
GGATTACA	0.371
AGCATGGC	0.0473
CCTCTGAC	-0.145
CCTAGGCC	-0.0992
ACGCTCAG	-0.226
GTCATGTA	0.356
GCTCCTAA	0.118
CATAGGCG	0.0696
CCACGGTA	-0.191
AACATGTA	0.42
AGAAGTGG	-0.199
ATTCTGTC	-0.0735
GCGTGGAA	-0.104

Sequence	PBM E-score
AAGCGTAA	0.0617
AAAGGTAT	0.102
CGCCTTGA	-0.0273
ACCATGTC	0.223
ATGCCTAA	0.278
ATGAAAGC	0.103
ACCATTAA	0.0184
GGGCACCA	0.171
ATCGAACC	-0.089
AGGCAGAT	0.0714
ACATGTAA	0.437
AGGCACAT	0.49
ACACGTTC	0.303
GTGCCTCA	0.454
GACGCCCA	-0.158
CTAGGTCA	-0.135
CGGAAAGC	-0.151
ATACATGA	0.363
GTGAAAAA	0.155
GCGCTCCA	-0.136
GCGAGGCA	0.148
AGGCGAAC	-0.0626
ATTCCTAA	0.105
ACAGGATG	0.00887
GACGTGTA	0.318

Sequence	PBM E-score
CATACGCG	0.155
CAACACGG	0.302
TATACACA	0.364
CCCAAGGA	-0.0628
AGCTATGC	-0.0718
CTAGGCAA	0.474
GTCTCGCA	-0.238
TGAGGAAA	0.0921
AATGTAAG	0.201
CCTGAACA	0.23
CAGGCATA	0.319
AGCGTGTG	0.147
CTCGAGCA	-0.0333
CCCTTGTA	0.237
ATCAGCTG	-0.0375
CCCGACGC	-0.262
CTGTGGCC	-0.0368
CCCATGGA	-0.187
ATAACCCC	-0.207
AGGGTACC	0.0598
AAGGTGGC	-0.095
CAAAGGCG	0.233
GTTAGGGA	-0.113
ACGCCAAG	-0.0211
CCAAGACG	-0.236

Sequence	PBM E-score
GTACACAA	0.323
GAAGGGAA	-0.213
ATGTTAAT	0.338
TGCCTGAA	0.48
CGCACGCA	-0.03
CCATGTTA	0.339
CTGCCTGA	0.223
CACTTCTG	-0.0864
GCTTATCC	-0.179
CCATTGAA	0.0844
GCAGGAGC	0.0355
AGTGCGAT	-0.00843
TAGGCAGA	0.136
ACGTGTTG	0.338
CGTGTTAA	0.418
CGTAGCGA	-0.285
CTAGGCGA	-0.178
ATTTAACC	0.0628
GGCCTGCA	-0.0526
ACATGTTA	0.397
ATAGGAAT	-0.00642
ACGGCCTA	-0.0205
AACACGTC	0.316
TCAGGCAA	0.483
GAACACGA	0.187

Sequence	PBM E-score
AAGGAACC	0.462
GGCATGGA	-0.0411
CGGCACCG	-0.0283
ACAATGGT	-0.058
GGGCGTAA	0.135
AAACAGGC	0.301
ATCTACAA	0.205
AAGGCATC	0.381
GAGGCAGA	-0.164
CTCCGTTC	-0.0461
AACCAGCT	0.0762
CAAAGAAC	0.197
AGAGTTTC	-0.198
CGTGTTGA	0.395
CACAGGCA	0.482
CGGTCTAC	-0.0115
AGCCATAC	-0.163
ATAGGCGC	0.249
AACCAAAT	0.127
AGCATGTA	0.354
